Laboratory results taken from the supplement of paper PMC12669032.

Experiments:
Assay in all cases: growth AUC relative to DMSO control (median of replicates) (fraction); higher = more growth (less inhibition), active = hit call of the paper
Details in all cases: 20 µM; 24 h;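 active = AUC reduced over 20% with Padj below 0.05 in at least 2 of 3 replicates; inactive = otherwise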
[1] = tested on: Akkermansia muciniphila
How it was run: (§1)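 Gut bacterial monocultures were grown anaerobically at 37 °C in mGAM from a starting OD600 of 0.05 with 20 µM compound (1% DMSO), in round-bottom 96-well plates under pierced gas-permeable seals, and OD600 was read hourly for 24 h. With the minimum OD set to 0, area under the growth curve was normalised to the plate median of solvent-only wells, or to row and column medians on the industrial chemical plate. Each value is the median of three biological replicates grown on separate days.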

[2] = tested on: Bacteroides caccae
How it was run: as §1

[3] = tested on: Bacteroides clarus
How it was run: as §1

[4] = tested on: Bacteroides dorei
How it was run: as §1

[5] = tested on: Bacteroides stercoris
How it was run: as §1

[6] = tested on: Bacteroides thetaiotaomicron
How it was run: as §1

[7] = tested on: Bacteroides uniformis
How it was run: as §1

[8] = tested on: Bifidobacterium longum subsp. longum
How it was run: as §1

[9] = tested on: Clostridium difficile
How it was run: as §1

[10] = tested on: Collinsella aerofaciens
How it was run: as §1

Measured: growth AUC

Oc1ccc(Cl)cc1Cl
inactive: [1] 1.15 | [2] 0.802 | [3] 0.979 | [4] 0.893 | [5] 0.938 | [6] 0.936 | [7] 0.913 | [8] 1.05 | [9] 0.946 | [10] 0.909

Oc1c(Cl)ccc(Cl)c1Cl
inactive: [1] 1.04 | [2] 0.927 | [3] 0.968 | [4] 0.954 | [5] 1.15 | [6] 0.987 | [7] 0.981 | [8] 1.02 | [9] 1 | [10] 0.937

COC(C)(C)CCCC(C)C/C=C/C(C)=C/C(=O)OC(C)C (stereo not given)
inactive: [1] 0.867 | [2] 1 | [3] 0.989 | [4] 0.996 | [5] 1.03 | [6] 0.981 | [7] 0.963 | [8] 0.987 | [9] 1.02 | [10] 1.04

COP(=O)(OC)OC1=C(Cl)C2C=CCC12 (stereo not given)
inactive: [1] 1.03 | [2] 0.928 | [3] 0.995 | [4] 1 | [5] 1.42 | [6] 1.02 | [7] 1.02 | [8] 1.01 | [9] 1 | [10] 0.964

Nc1cnn(-c2ccccc2)c(=O)c1Cl
inactive: [1] 0.895 | [2] 1.01 | [3] 0.992 | [4] 0.995 | [5] 1.12 | [6] 1.01 | [7] 0.997 | [8] 0.936 | [9] 1.03 | [10] 1

CC(C)OC(=O)Nc1cccc(Cl)c1
inactive: [1] 1.06 | [2] 0.915 | [3] 0.985 | [4] 0.948 | [5] 1.04 | [6] 1.02 | [7] 0.984 | [8] 0.981 | [9] 1.01 | [10] 0.963

O=[N+]([O-])c1c(Cl)c(Cl)cc(Cl)c1Cl
inactive: [1] 1.02 | [2] 0.973 | [3] 1.01 | [4] 1.01 | [5] 1.19 | [6] 1.04 | [7] 0.992 | [8] 0.98 | [9] 1.02 | [10] 1.05

O=C(O)c1ccccc1C(=O)Nc1cccc2ccccc12
inactive: [1] 1.04 | [2] 1.04 | [3] 1.02 | [4] 1.02 | [5] 1.18 | [6] 1.01 | [7] 0.993 | [8] 1.03 | [9] 1.01 | [10] 1.03
